These results are taken from PubChem BioAssay AID602283 (Johns Hopkins Ion Channel Center, 2012).

Molecules are shown by their SMILES. Out of some 1,100 compounds screened, about 940 (85%) were called active. The set was probably picked from earlier hits. The list is a sample of the results. Unmarked numbers belong to inactive results.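 How the source made its calls: active means inhibition exceeding 3 SD of buffer-only control wells (cut at about 26% in these data); inactive means the rest.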

What is called inhibition is the change of the read-out against control, counted positive when it falls.

The nature of this test: carbachol calcium response changes in non-induced cells, primary screen, counter-screen for RGS4 activator project, cell-based, HEK293 M3R, non-induced RGS4, Fluo-4 calcium (AID 602283).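 Further: percent drop in integrated peak-minus-baseline over baseline Fluo4 ratio after carbachol.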 The note with it: HEK293 M3R non-induced RGS4, Fluo4 calcium flux, at 10 µM, active compounds read high, after carbachol challenge at its EC90. On the technique in general: The purpose of a counterscreen is to sort out artefacts and off-target activity.
As to `CCCCCC(O)(CCN1CCCCC1)c1ccccc1` (stereo unspecified), the inhibition is 95.3% (active).
Consider `Cc1ccnc(SCCn2c(N(C)Cc3ccccc3)nc3c2c(=O)n(C)c(=O)n3C)n1`, for which the inhibition is 28.3% (active).
With `Cc1ccc(C)c(N2CCN(C(=O)CCCn3c(=O)c4cccn4c4cccnc43)CC2)c1` the figure was 55.3% (active); with `O=C(CN1CCCCCC1)Nc1ccc(S(=O)(=O)N2CCCCC2)cc1`, 83.8% (active).
With `COc1ccccc1C(CNC(=O)c1cccc(NS(=O)(=O)c2ccc(Br)cc2)c1)N(C)C` (stereo unspecified) the figure was 51.3% (active); with `Cc1oc2c(F)c(F)c(F)c(F)c2c1S(=O)(=O)Nc1cccc(C(F)(F)F)c1`, 88.8% (active); with `CCOC(=O)C1=C(NC(=S)NC(=O)c2ccccc2)c2ccccc2CC1(C)C`, 61.3% (active).
To `CCOc1ccc(C(CC(=O)O)NC(=O)COc2ccccc2)cc1` (stereo unspecified) belongs 0% [the number is a placeholder, only the call stands]; to `COc1ccc(C(=O)Nc2nc(-c3ccc(S(=O)(=O)N4CCOCC4)cc3)cs2)cc1`, 36.3% (active).
As for `CCCN(CCc1ccccc1)C1CCc2c(O)cccc2C1` (stereo unspecified), the inhibition was 34.8% (active).
Regarding `Cc1ccc(OS(=O)(=O)c2ccc(-c3csc(C)n3)s2)c(C)c1`, the inhibition was 33.8% (active).
To `COc1ccc(C(=O)NC2CCCc3c2cnn3-c2cccc(C)c2C)c(OC)n1` (stereo unspecified) belongs 64.8% (active).
In the case of `O=S(=O)(c1ccc(Br)cc1)n1ccc2ccccc21`, the inhibition is 36.8% (active).
To `O=C(Cn1c(N2CCN(C/C=C/c3ccccc3)CC2)nc2ccccc21)c1ccccc1` belongs 91.8% (active); to `Cc1ccccc1C(OCCN(C)C)C1CCCCC1` (stereo unspecified), 95.3% (active).
On to `CN(C)S(=O)(=O)N1CCC(Oc2cccc(C(=O)NCCCC3CCCC3)c2)CC1`, for which the inhibition was 61.8% (active).
Turning to `COc1ccc(CN2CCCC(C(=O)c3ccc(Cl)cc3)C2)cc1Cn1cncn1` (stereo unspecified), the inhibition was 68.8% (active).
To `Cc1ccc(OCCCCN2CCCCC2)c(Br)c1` belongs 0% [the number is a placeholder, only the call stands]; to `CCc1ccccc1NC(=O)[C@@H]1CCC(=O)N1C1OC(=O)c2c1ccc(OC)c2OC` (stereo partly specified), 0% [the number is a placeholder, only the call stands].
To `OCCC1CN(Cc2ccc3nsnc3c2)CCN1C1CCCC1` (stereo unspecified) belongs 43.8% (active).
To `COc1cccc(-c2cc3nc4c(c(N5CCC6(CC5)OCCO6)n3n2)CCCC4)c1` belongs 31.8% (active); to `COC(=O)c1ccc(CN2CCC(CO)(Cc3ccc(OC)cc3)CC2)cc1`, 70.8% (active).
`CN(C)CCOc1ccc(Cl)cc1C(C)(C)C`: the inhibition is 47.8% (active).
`COc1ccc(/C=C(\C#N)c2c[nH]c3ccccc23)cc1`: the inhibition is 70.8% (active).
Turning to `CCC1C=C(c2ccccc2)C=CN=C1N(CC)CC` (stereo unspecified), the inhibition is 83.8% (active).
As for `CN(C)c1ccc(/C=C2\NC(=S)N(Cc3ccccc3)C2=O)cc1`, the inhibition was 62.8% (active).
